# A number with no mark means an inactive call. Results filed as inconclusive are left out. Entries that show only a call come without a potency. Calls of active or inactive are those of the source. Unless noted, calls come from the whole dose curve; as a rule, active = well fitted curve in the direction sought with a large enough effect in the repeat runs; inconclusive = weak or mixed curves; inactive = no such curve, though single readings can be large; an effect the other way counts as inactive or inconclusive.
# Legend:
# [1] = qHTS assay to identify small molecule agonists of the hypoxia (HIF-1) signaling pathway - cell viability counter screen (AID 1224844; calls by dose curve; note: nearly all actives have a fitted effect of over 50% in size; note: potency is the fitted concentration of half-maximal effect)
# Summary of the method: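 Cytotoxicity was measured in parallel with the HRE-driven beta-lactamase readout: after 17 hrs of compound exposure at 37C, HRE-bla ME-180 cells received CellTiter-Glo and luminescence was recorded 30 min later.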
# [2] = qHTS assay to identify small molecule agonists of H2AX (AID 1224845; active = well fitted activation curve with a large enough effect in the signal ratio in the repeat runs, not every such curve was filed as active; the % refers to the signal ratio)
# Summary of the method: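 Wild-type CHO-K1 cells, plated overnight, exposed 3hr at 37C to 15 concentrations (0.76% DMSO final). Lysed, then HTRF anti-pH2AX (S139) cryptate and anti-H2AX-d2 antibodies, 24 hr room temperature; 665/620 nm emission read.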
# [3] = qHTS assay to identify small molecule agonists of the hypoxia (HIF-1) signaling pathway (AID 1224846; active = well fitted activation curve with a large enough effect in the signal ratio in the repeat runs, not every such curve was filed as active; the % refers to the signal ratio)
# Summary of the method: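 Compounds from the Tox21 10K library, dissolved in DMSO, are tested for induction of a hypoxia response element–controlled beta-lactamase reporter in ME-180 cells. Exposure lasts 17 hrs at 37C after a 5 hr settling period, followed by CCF4-AM FRET substrate.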
# [4] = qHTS assay to identify small molecule agonists of H2AX - cell viability counter screen (AID 1224847; calls by dose curve; note: top concentration of the series differs between compounds; nearly all actives have a fitted effect of over 30% in size)
# Summary of the method: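 Wild-type CHO-K1 cells (10% FBS medium) were plated overnight at 37C, exposed to compounds at 15 concentrations for 3 hr at 37C (0.76% DMSO final), and viability was read as CellTiter-Glo luminescence after 30 min at room temperature.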
# [5] = qHTS RealTime-Glo MT Cell Viability Assay in HepG2 cells - 24 hour (AID 1224867); note: nearly all actives have a fitted effect of over 50% in size
# Summary of the method: (§1)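 Tox21 10K library screened in qHTS format on HepG2 cells carrying RealTime-Glo reagents. Compounds were added after a 5 h preincubation, and the luminescent signal from continuous culture was measured repeatedly during 40 h treatment.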
# [6] = qHTS RealTime-Glo MT Cell Viability Assay in HEK293 cells - 32 hour (AID 1224868); note: nearly all actives have a fitted effect of over 50% in size; note: potency is the fitted concentration of half-maximal effect
# Summary of the method: (§2)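 Luminescence generated by NanoLuc from substrate produced by living HEK293 cells served as the viability signal. Each value reflects the reading at its stated time point during continuous 40 h compound exposure at 37 C.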
# [7] = A CellTox Green Cytotoxicity Assay to monitor cytotoxicity in HEK293 cells - 0 hour (AID 1224869); note: nearly all actives have a fitted effect of over 50% in size
# Summary of the method: (§3)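 Cells (HEK293, 600/well) and dye reagent are dispensed together. After 5 h at 37 C, 23 nL compound is pinned in. Plates stay at 37 C for 40 h with fluorescence read at 0h, 8h, 16h, 24h, 32h and 40h.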
# [8] = qHTS RealTime-Glo MT Cell Viability Assay in HepG2 cells - 40 hour (AID 1224870); note: nearly all actives have a fitted effect of over 50% in size
# Summary of the method: (§4)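 HepG2 cells (600/well) mixed with RealTime-Glo MT reagent, settled 5 h at 37 C/5% CO2 before compound addition. Nonlytic NanoLuc luminescence from viable-cell prosubstrate reduction read repeatedly during 40 h treatment at 37 C.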
# [9] = A CellTox Green Cytotoxicity Assay to monitor cytotoxicity in HEK293 cells - 40 hour (AID 1224871); note: nearly all actives have a fitted effect of over 45% in size
# Summary of the method: as §3
# [10] = qHTS RealTime-Glo MT Cell Viability Assay in HEK293 cells - 16 hour (AID 1224872)
# Summary of the method: as §2
# [11] = qHTS RealTime-Glo MT Cell Viability Assay in HepG2 cells - 8 hour (AID 1224873); note: nearly all actives have a fitted effect of over 55% in size
# Summary of the method: as §4
# [12] = qHTS RealTime-Glo MT Cell Viability Assay in HEK293 cells - 40 hour (AID 1224874); details: RealTime-Glo luminescence; max response: stronger effect = lower value; note: nearly all actives have a fitted effect of over 50% in size; note: potency is the fitted concentration of half-maximal effect
# Summary of the method: (§5)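 Real-time viability in HEK293: signal arises when living cells convert a prosubstrate for NanoLuc in the medium, so luminescence tracks viable cell number. Compound (23 nL, DMSO) added 5 h post-seeding; kinetic reads at 0–40 h, 37 C.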
# [13] = A CellTox Green Cytotoxicity Assay to monitor cytotoxicity in HEK293 cells - 24 hour (AID 1224875); note: nearly all actives have a fitted effect of over 45% in size; note: potency is the fitted concentration of half-maximal effect
# Summary of the method: as §3
# [14] = A CellTox Green Cytotoxicity Assay to monitor cytotoxicity in HepG2 cells - 16 hour (AID 1224876); note: nearly all actives have a fitted effect of over 45% in size; note: potency is the fitted concentration of half-maximal effect
# Summary of the method: (§6)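 Cells and non-lytic dye reagent are dispensed together (600 HepG2 cells/well) and incubated 5 h before DMSO compound transfer. Kinetic fluorescence is then recorded in the same wells during 40 h at 37 C.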
# [15] = qHTS RealTime-Glo MT Cell Viability Assay in HepG2 cells - 32 hour (AID 1224877); note: nearly all actives have a fitted effect of over 55% in size
# Summary of the method: as §1
# [16] = A CellTox Green Cytotoxicity Assay to monitor cytotoxicity in HepG2 cells - 24 hour (AID 1224878); note: nearly all actives have a fitted effect of over 45% in size
# Summary of the method: as §6
# [17] = A CellTox Green Cytotoxicity Assay to monitor cytotoxicity in HepG2 cells - 40 hour (AID 1224879); note: nearly all actives have a fitted effect of over 40% in size
# Summary of the method: as §6
# [18] = qHTS RealTime-Glo MT Cell Viability Assay in HEK293 cells - 0 hour (AID 1224880)
# Summary of the method: as §5
SMILES,Potency [1],Potency [2],outcome [3],Potency [4],Potency [5],Potency [6],Potency [7],Potency [8],Potency [9],Potency [10],Potency [11],max response [12] [%],Potency [13],Potency [14],Potency [15],Potency [16],Potency [17],outcome [18],Potency [12]
CCCC1CCCCN1 (stereo not drawn),inactive,inactive,inactive,inactive,inactive,inactive,inactive,inactive,inactive,inactive,inactive,5.87,inactive,inactive,inactive,inactive,inactive,inactive,
Cc1nc(N(C)C)nc(OC(=O)N(C)C)c1C,inactive,inactive,inactive,inactive,inactive,inactive,inactive,inactive,inactive,inactive,inactive,2.7,inactive,inactive,,inactive,inactive,inactive,
CC(Oc1cccc(Cl)c1)C(=O)O (stereo not drawn),inactive,inactive,inactive,inactive,inactive,inactive,inactive,inactive,inactive,inactive,inactive,9.01,inactive,inactive,inactive,inactive,inactive,inactive,
OCCCl,inactive,inactive,inactive,inactive,inactive,inactive,inactive,inactive,inactive,inactive,inactive,0.0487,inactive,inactive,inactive,inactive,inactive,inactive,
C=CC(=O)NC(C)(C)CC(C)=O,inactive,inactive,inactive,inactive,inactive,inactive,inactive,inactive,inactive,inactive,inactive,3.92,inactive,inactive,,inactive,inactive,inactive,
O=C(O)C(F)(F)C(F)(F)C(F)(F)C(F)(F)C(F)(F)F,inactive,inactive,inactive,inactive,inactive,inactive,inactive,inactive,inactive,inactive,inactive,-1.16,inactive,inactive,inactive,inactive,inactive,inactive,
O=C([O-])c1ccccn1.O=C([O-])c1ccccn1.O=C([O-])c1ccccn1.[Cr+3],inactive,inactive,inactive,inactive,inactive,inactive,inactive,inactive,inactive,inactive,inactive,2.2,inactive,inactive,inactive,inactive,inactive,inactive,
CCN(C(C)=O)c1cccc(-c2ccnc3c(C#N)cnn23)c1,inactive,inactive,inactive,inactive,inactive,inactive,inactive,inactive,inactive,inactive,inactive,-13.6,inactive,inactive,inactive,inactive,inactive,inactive,
CN(C)N,inactive,inactive,inactive,inactive,inactive,inactive,inactive,inactive,,,inactive,6.16,,54.9 µM (active),inactive,,,inactive,
CCCCC#N,inactive,inactive,inactive,inactive,inactive,inactive,,inactive,inactive,inactive,inactive,-2.33,inactive,inactive,inactive,inactive,inactive,inactive,
CCC(C)(C)O,inactive,inactive,inactive,inactive,inactive,inactive,,inactive,inactive,inactive,inactive,6.83,inactive,inactive,inactive,inactive,inactive,inactive,
CC(C)CCON=O,inactive,inactive,inactive,inactive,inactive,inactive,,inactive,,inactive,inactive,0.253,,inactive,inactive,inactive,inactive,inactive,
COP(=O)(OC)OC(Br)C(Cl)(Cl)Br (stereo not drawn),43.6 µM (active),inactive,inactive,inactive,inactive,,,inactive,,,inactive,,inactive,inactive,,inactive,inactive,inactive,
CC(Cl)C(=O)O (stereo not drawn),inactive,inactive,inactive,inactive,inactive,inactive,,inactive,inactive,inactive,inactive,19.1,inactive,inactive,inactive,inactive,inactive,inactive,
CCCN(CCC)C(=O)Cc1c(-c2ccc(Cl)cc2)nc2ccc(Cl)cn12,inactive,inactive,inactive,inactive,inactive,5.35 µM (active),inactive,inactive,inactive,,inactive,,inactive,inactive,inactive,inactive,,inactive,5.35 µM (active)
Clc1ccc2ccccc2c1,inactive,inactive,inactive,inactive,inactive,,inactive,inactive,,,inactive,,50.5 µM (active),inactive,inactive,inactive,inactive,inactive,
